Test results as given in PubChem BioAssay AID1347418 (Sanford-Burnham Center for Chemical Genomics, 2020).
Screen size: about 1,300 compounds; about 750 (58%) were called active. This is one part of the list. Unmarked numbers belong to inactive results.

These compounds were tested against Sulfhydryl oxidase 1 (Homo sapiens) (UniProt O00391) (assay: QSOX1 enzyme inhibitors, primary screen, biochemical, ROS-Glo H2O2 luminescence, HTS (AID 1347418)). Settings: recombinant QSOX1, ROS-Glo H2O2 luminescence; at 12.5 µM; active compounds read high; active = any value above zero.
Sequence of Sulfhydryl oxidase 1 (Homo sapiens) (O00391 whole entry, looked up): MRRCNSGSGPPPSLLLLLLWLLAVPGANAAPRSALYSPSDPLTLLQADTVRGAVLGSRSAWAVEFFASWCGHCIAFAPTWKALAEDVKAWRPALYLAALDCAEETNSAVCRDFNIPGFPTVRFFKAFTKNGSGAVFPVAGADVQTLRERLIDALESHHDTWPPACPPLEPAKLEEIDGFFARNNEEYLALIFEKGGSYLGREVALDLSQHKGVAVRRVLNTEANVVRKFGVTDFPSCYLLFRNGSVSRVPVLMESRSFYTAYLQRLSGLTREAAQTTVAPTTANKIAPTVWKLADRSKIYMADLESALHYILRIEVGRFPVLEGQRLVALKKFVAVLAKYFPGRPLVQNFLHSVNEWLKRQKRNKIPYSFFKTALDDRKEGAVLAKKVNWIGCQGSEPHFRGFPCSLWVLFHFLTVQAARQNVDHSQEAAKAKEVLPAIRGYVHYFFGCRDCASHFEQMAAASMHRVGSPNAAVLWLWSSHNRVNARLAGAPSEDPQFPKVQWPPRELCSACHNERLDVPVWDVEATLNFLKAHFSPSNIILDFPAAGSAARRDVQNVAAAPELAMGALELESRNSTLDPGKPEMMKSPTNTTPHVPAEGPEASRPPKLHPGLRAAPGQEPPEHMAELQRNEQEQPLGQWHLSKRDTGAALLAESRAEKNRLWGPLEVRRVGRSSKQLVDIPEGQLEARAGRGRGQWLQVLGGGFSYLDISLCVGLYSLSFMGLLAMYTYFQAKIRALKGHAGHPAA

Row | SMILES | inhibition
1 | Clc1ccccc1C(c1ccccc1)(c1ccccc1)n1ccnc1 | 10.5% (active)
2 | CCCCOc1cc(CC2CNC(=O)N2)ccc1OC (configuration not stated) | -0.2%
3 | C[C@H](Cc1ccccc1)Nc1ncnc2c1ncn2[C@@H]1O[C@H](CO)[C@H](O)C1O (some centres not stated) | 1.4% (active)
4 | CC(=O)C(C)=O | 2.1% (active)
5 | CC(N)(Cc1ccc(O)c(O)c1)C(=O)O (configuration not stated) | 2.4% (active)
6 | N[C@H](C(=O)O)[C@H]1C[C@@H]1C(=O)O | 0.2% (active)
7 | C[C@](N)(Cc1ccc(O)cc1)C(=O)O | -2.7%
8 | NC[C@H](O)c1ccc(O)c(O)c1 | 9.5% (active)
9 | Clc1ccc2c(c1)C(N1CCNCC1)=Nc1ccccc1O2 | 2.5% (active)
10 | CNc1cc(NS(=O)(=O)c2ccc(N)cc2)nc(NC)n1 | 3.7% (active)
11 | Cc1cccc(C)c1OCC(N)C(C)C (configuration not stated) | 4.5% (active)
12 | NC(N)=NC(=O)c1nc(Cl)c(N2CCCCCC2)nc1N | 1.7% (active)
13 | Cc1cc(O)c2c(c1)C(=O)c1cc(O)cc(O)c1C2=O | 10.6% (active)
14 | NC1=NCC2c3ccccc3Cc3ccccc3N12 (configuration not stated) | 1.4% (active)
15 | Nc1nc2ccc(OC(F)(F)F)cc2s1 | -3.9%
16 | Nc1ncn([C@@H]2O[C@H](CO)[C@H](O)C2O)c(=O)n1 (some centres not stated) | -0.8%
17 | CC(=O)c1ccc(S(=O)(=O)NC(=O)NC2CCCCC2)cc1 | -5.7%
18 | NCCCCN=C(N)N | 2.1% (active)
19 | NC(N)=NCCC[C@H](N)C(=O)O | 6% (active)
20 | O=NN(CCCl)C(=O)NCCCl | -3.4%
21 | c1ccc2c(c1)CCC[C@H]2Nc1nc2ccccc2[nH]1 | 12.1% (active)

Row | SMILES | inhibition
22 | N=C(N)c1ccc(N)cc1 | 5.7% (active)
23 | CCN(CC)C(=O)c1ccc(O)c(OC)c1 | 6.8% (active)
24 | COCCOC(=O)C1=C(C)NC(C)=C(C(=O)OC(C)C)C1c1cccc([N+](=O)[O-])c1 (configuration not stated) | -2.5%
25 | CC(C)Cc1ccc([C@H](C)C(=O)O)cc1 | -0.6%
26 | CC1(C)CCC(NC(=O)[C@@H](N)CCC(=O)O)CC1 | -1.9%
27 | O=C(O)CC1CCCc2ccccc2C1O (configuration not stated) | -2.6%
28 | NC(N)=N/N=C/c1c(Cl)cccc1Cl | -2.6%
29 | CCCn1c(=O)c2[nH]c(C3CCCC3)nc2n(CCC)c1=O | 2.3% (active)
30 | COC(=O)C1=CO[C@@H](O)[C@@H]2C(CO)=CC[C@H]12 | -3.2%
31 | CN(C)C(=O)/N=N/C(=O)N(C)C | 8.2% (active)
32 | CCN(CC)CCOC(=O)c1ccc(N)cc1 | -3.4%
33 | COCCc1ccc(OCC(O)CNC(C)C)cc1 (configuration not stated) | -2%
34 | Nc1nc2c(ncn2COCCO)c(=O)[nH]1 | 0%
35 | CC(=O)/C(C)=N/O | -5.2%
36 | Oc1ccc(C2CNCCc3c2cc(O)c(O)c3Cl)cc1 (configuration not stated) | 30% (active)
37 | O=C1NC(=O)/C(=C/c2ccc(-c3ccc(F)cc3O)o2)S1 | 27.2% (active)
38 | COc1ccc(-c2cc3ncc(C)n3c(Nc3ncccc3C(N)=O)n2)cc1OC | -0.2%
39 | N#Cc1cc([N+](=O)[O-])c2sc(C(N)=O)[n+]([O-])c2c1 | 2.3% (active)
40 | O=C(O)c1cc(=O)c2c(Cl)cc(Cl)cc2[nH]1 | -1%
41 | NC(=O)C1=C[N+](=C2OC(COP(=O)(O)OP(=O)([O-])OC[C@H]3O[C@@H](n4cnc5c(N)ncnc54)C(OP(=O)(O)O)[C@H]3O)C(O)C2O)C=CC1 (some centres not stated) | -0.9%
42 | O=C(O)[C@H]1NCCC[C@H]1C(=O)O | -0.4%

Row | SMILES | inhibition
43 | CC(C)OC(=O)C(C)(C)Oc1ccc(C(=O)c2ccc(Cl)cc2)cc1 | -0.6%
44 | NCCS | 3.5% (active)
45 | Cc1cccc(C2CN(C)CCc3c2cc(O)c(O)c3Cl)c1 (configuration not stated) | 25% (active)
46 | N[C@H]1CONC1=O | -12.9%
47 | O=c1[nH]c(=O)n([C@H]2C[C@H](O)[C@@H](CO)O2)cc1/C=C/Br | -4%
48 | COc1cc([C@@H]2c3cc4c(cc3[C@@H](O[C@@H]3O[C@@H]5CO[C@@H](C)O[C@H]5[C@H](O)[C@H]3O)[C@H]3COC(=O)[C@H]23)OCO4)cc(OC)c1O | 0%
49 | CCCN(CCC)CCc1cccc2c1CC(=O)N2 | 1.5% (active)
50 | CC(C)(C)NCC(O)COc1cccc2[nH]c(=O)[nH]c12 (configuration not stated) | 0.2% (active)
51 | Cc1nc2sccn2c(=O)c1CCN1CCC(=C(c2ccc(F)cc2)c2ccc(F)cc2)CC1 | 1.1% (active)
52 | O=C(Nc1ccncc1)c1cc([N+](=O)[O-])ccc1Cl | -4.2%
53 | CC(=O)O[C@H]1C(=O)[C@@]2(C)C([C@H](OC(=O)c3ccccc3)[C@]3(O)C[C@H](OC(=O)[C@H](O)[C@@H](NC(=O)c4ccccc4)c4ccccc4)C(C)=C1C3(C)C)[C@]1(OC(C)=O)CO[C@@H]1C[C@@H]2O (some centres not stated) | 1.7% (active)
54 | CCc1c(C(=O)NCCc2ccc(N3CCCCC3)cc2)[nH]c2ccc(Cl)cc12 | 1.2% (active)
55 | COc1cc(C(O)CO)ccc1OS(=O)(=O)O (configuration not stated) | 0.6% (active)
56 | O=C(CCCCCN1CCN(c2ccccc2-c2ccccc2)CC1)NC1CCCc2ccccc21 (configuration not stated) | 2.4% (active)
57 | Cc1ccccc1/C=C/C1=NCCN1 | 0.5% (active)
58 | CS(=O)(=O)Nc1ccc([N+](=O)[O-])cc1Oc1ccccc1 | -0.8%
59 | Cc1ccc([N+](=O)[O-])cc1S(=O)(=O)N(C)C | 9.9% (active)
60 | CC(=O)[C@]1(O)Cc2c(O)c3c(c(O)c2[C@@H](O[C@H]2C[C@H](N)[C@H](O)[C@H](C)O2)C1)C(=O)c1ccccc1C3=O | -0.7%
61 | COc1cc(C(O)C(=O)O)ccc1O (configuration not stated) | 1.1% (active)
62 | CC(N=C(NC#N)Nc1ccncc1)C(C)(C)C (configuration not stated) | 4.4% (active)
